In PubChem BioAssay (NCI):
Several values for one entry are separate records, joined by “and”; a condition that tells them apart may be missing. Equal values may be shown once. This is part of a sample that, as a whole, favours compounds with a hit. Of some 79,000 tested, about 15% had one in any assay. No stated cut-off is given here; in the data, active means growth inhibition above about 70%; inactive means the rest.

Experiments:
[1] = NCI Yeast Anticancer Drug Screen. Data for the rad50 strain (AID 155);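 further: 0% = growth of vehicle-only cultures of the same strain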; details: S. cerevisiae rad50 strain growth inhibition, stronger effect = higher value; at 50.0 µM unless noted
Procedure, shortened: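 Readout: growth inhibition relative to vehicle-treated cultures. Compound exposure was carried out in a genetically defined yeast strain deficient in DNA damage repair.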

[2] = NCI Yeast Anticancer Drug Screen. Data for the mec2-1 strain (AID 157); details: S. cerevisiae mec2-1 strain, stronger effect = higher value; at 50.0 µM unless noted
Procedure, shortened: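 Yeast mec2-1 mutant treated with compound. Readout: growth inhibition vs vehicle controls.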

[3] = NCI Yeast Anticancer Drug Screen. Data for the sgs1 mgt1 strain (AID 161);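 further: 0% = growth of cultures given vehicle only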; details: S. cerevisiae sgs1 mgt1 strain, stronger effect = higher value; at 50.0 µM unless noted
Procedure, shortened: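 Test agents were incubated with a DNA-repair-mutant yeast strain. Growth was then read and compared against vehicle-treated controls.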

[4] = NCI Yeast Anticancer Drug Screen. Data for the cln2 rad14 strain (AID 165);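 further: 0% = growth equal to vehicle treated cultures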; details: S. cerevisiae cln2 rad14 strain, stronger effect = higher value; at 50.0 µM unless noted
Procedure, shortened: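 cln2 rad14 yeast strain; compound exposure; growth inhibition read vs vehicle controls.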

[5] = NCI Yeast Anticancer Drug Screen. Data for the bub3 strain (AID 167); details: S. cerevisiae bub3 mutant strain, stronger effect = higher value; at 50.0 µM unless noted
Procedure, shortened: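 Readout: yeast growth inhibition, expressed relative to vehicle-only wells. The test organism is a mutant strain from a panel with lesions in DNA repair or checkpoint genes.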

[6] = NCI Yeast Anticancer Drug Screen. Data for the mlh1 rad18 strain (AID 175); details: S. cerevisiae mlh1 rad18 strain growth inhibition, stronger effect = higher value; at 50.0 µM unless noted
Procedure, shortened: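 Yeast w/ defined DNA-repair lesions; compound exposure; growth vs vehicle controls → % inhibition.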

Measured: growth inhibition

CC1(C)CC(=O)C=C(n2ccccc2=O)C1
inactive: [1] 2.7% | [2] -5.3% | [3] 0.15% | [4] 7.5% | [5] -19.8% | [6] -1.8%

CC(C)COC(=O)C(CC(C)C)NC(=O)C(C)O (stereo not given)
inactive: [1] 5.95% | [2] -17.4% | [3] -13.3% | [4] 10.8% | [5] -14.7% | [6] 6.6%

Cc1ccc(S(=O)(=O)OC2CSS(=O)CC2OS(=O)(=O)c2ccc(C)cc2)cc1 (stereo not given)
inactive: [1] 12.8% | [2] -3.15% | [3] 4.45% | [4] 19.1% | [5] -1.4% | [6] 21.1%

Nc1ccccc1NC(=O)C(F)(F)C(F)(F)C(F)(F)C(=O)Nc1ccccc1N
inactive: [1] 3.15% | [2] -6.25% | [3] -14.6% | [4] -12.3% | [5] 28.6% | [6] -16.6%

CC1=NN(C(=O)c2ccc(Cl)cc2)C(=O)/C1=C/c1cccc([N+](=O)[O-])c1
inactive: [1] -16.7% | [2] -26.2% | [3] -44.9% | [4] -10.6% | [5] -15.9% | [6] -28.4%

CCN(CC)c1c(C)c(-c2ccccc2)n[n+]([O-])c1-c1ccccc1
inactive: [1] 35.9% | [2] 24.1% | [3] 14.4% | [4] 1.85% | [5] 17.9% | [6] 24.8%

CN(C)C[C@@H]1C2C=CC(C2)[C@@H]1CO (stereo not given in full)
inactive: [1] -6.5% | [2] 4.55% | [3] -0.9% | [4] 4.95% | [5] 2.25% | [6] -10.6%

CC(O)(c1ccccc1)c1ccccc1
inactive: [1] -13.3% | [2] -1.75% | [3] -25.6% | [4] -16.8% | [5] -2.3% | [6] -33.3%

Nc1c(Cl)ncnc1NCc1ccco1
inactive: [1] 5.25% | [2] -4.2% | [3] -13.8% | [4] -13.8% | [5] -1.05% | [6] -7.85%

CN(O)C(=O)CCC(NC(=O)CCC(N)C(=O)O)C(=O)NCC(=O)O (stereo not given)
inactive: [1] -25.4% | [2] -9.3% | [3] -11.9% | [4] 0.1% | [5] 1.6% | [6] -51.8%

O=P(O)(O)OCC1OC(n2cnc3c(=S)nc[nH]c32)C(O)C1O (stereo not given)
inactive: [1] -17.4% | [2] 3.95% | [3] -14.1% | [4] 3.9% | [5] -7.7% | [6] -3.55%

CCNC(=O)CCCC(=O)OC
inactive: [1] 9.75% | [2] 4.55% | [3] 18.9% | [4] 14.6% | [5] 7.35% | [6] 2.2%

COC(=O)C(Cc1nc2ccc(Cl)cc2[nH]c1=O)/C(=N\N)C(=O)Nc1cc(C)c(Cl)cc1S(=O)(=O)O (stereo not given)
inactive: [1] 24.9% | [2] -2% | [3] 5.5% | [4] -70.3% | [5] -3.35% | [6] 5.95%

O=[N+]([O-])c1ccn(Cc2ccccc2)c1
inactive: [1] -6.25% | [2] 2.95% | [3] 5.65% | [4] -41.5% | [5] -14.2% | [6] 9.5%

S=C(c1ccccc1)c1cccc2ccccc12
inactive: [1] 57% | [2] 15.1% | [3] 58% | [4] 2.8% | [5] -3.55% | [6] 36.9%

CC(=O)CC(C[N+](=O)[O-])c1ccccc1 (stereo not given)
inactive: [1] -4.7% | [2] -0.8% | [3] -4.65% | [4] -28.5% | [5] -21.6% | [6] -6.9%

N.N.N.N.O=C(O)C1OCCOCCOC(C(=O)O)C(C(=O)O)OCCOCCOC1C(=O)O.[Pt+2].[Pt+2] (stereo not given)
inactive: [1] -33.2% | [2] -14% | [3] -12.5% | [4] -26.1% | [5] -13.5% | [6] -9.2%

O=[N+]([O-])c1ccccc1S(=O)(=O)c1cccc2c1NCCC2
inactive: [1] 33.8% | [2] 12.3% | [3] 33.5% | [4] 31.4% | [5] 48% | [6] 46.9%

O=S(=O)(O)c1cc(N=[N+]([O-])c2ccc(N=Nc3ccccc3)cc2S(=O)(=O)O)ccc1/C=C/c1ccc(N=[N+]([O-])c2ccc(N=Nc3ccccc3)cc2S(=O)(=O)O)cc1S(=O)(=O)O
inactive: [1] 28.6% | [2] 11.9% | [3] 9.8% | [4] 7.15% | [5] 0.8% | [6] 50.4%

CC(=O)OC1CCC(C(C)(C)C)CC1 (stereo not given)
inactive: [1] -12.8% | [2] -41% | [3] -19.2% | [4] 2.5% | [5] -28.2% | [6] -15.8%

CC[N+]1(CN2CCCCC2)CCCCC1
inactive: [1] 18.5% | [2] -2.8% | [3] 4% | [4] -7.4% | [5] -22.6% | [6] 37.6%

Cc1cc(-c2cccc3ccccc23)[n+]([O-])cc1C
inactive: [1] 15.6% | [2] 1.15% | [3] 17.2% | [4] -16.3% | [5] -24.1% | [6] 11.8%

NC(=O)Nc1ccc(/C=C\c2ccnc3ccccc23)cc1
inactive: [1] -19.7% | [2] 2.5% | [3] 4.95% | [4] -31.9% | [5] -15.9% | [6] -9.45%

O=c1oc(-c2ccc([N+](=O)[O-])cc2Cl)nc2ccccc12
inactive: [1] 13.2% | [2] 23.4% | [3] 31.1% | [4] 2% | [5] 38.6% | [6] 29.9%

Cc1c(C(=O)C/C(=N/NC(=O)C[n+]2ccccc2)C(=O)Nc2ccccc2)[n+](=O)c2ccccc2n1O
inactive: [1] -37.5% | [2] 0.2% | [3] -40.7% | [4] -0.7% | [5] -15.2% | [6] -31.4%

O=C(CCCl)Nc1ccc(C(=O)CCc2cccc(NC(=O)CCCl)c2)cc1
inactive: [1] 28.9% | [2] 2.65% | [3] 7.75% | [4] 22.5% | [5] -0.65% | [6] 6.3%

O=C(OCc1ccccc1)C1CCN1C(c1ccccc1)c1ccccc1 (stereo not given)
inactive: [1] 7.85% | [2] 13.5% | [3] 5.5% | [4] -25.6% | [5] 11.2% | [6] -7.8%

COc1cc(C2c3cc4c(cc3OC(NN=C(C)C)C2C)OCO4)cc(OC)c1O (stereo not given)
inactive: [1] 14.2% | [2] 1.7% | [3] 9.65% | [4] 4.5% | [5] 12.8% | [6] 10.9%

CC(=O)[C@@]1(O)CC[C@H]2[C@@H]3CC=C4C[C@@H](Cl)CC[C@]4(C)[C@H]3CC[C@@]21C
inactive: [1] -16.9% | [2] 4.85% | [3] 13.8% | [4] -2.75% | [5] 8.5% | [6] 7.1%

Cc1nc(C(Cl)(Cl)Cl)[nH]c(=O)c1SCCO
inactive: [1] 12.8% | [2] -15.7% | [3] -9.05% | [4] 10.1% | [5] -2.4% | [6] -6.35%

O=C(CNC(=O)C(Cc1ccccc1)N1C(=O)c2ccccc2C1=O)Nc1ccccc1 (stereo not given)
inactive: [1] 34.4% | [2] -1.55% | [3] 46.3% | [4] 5% | [5] 17.4% | [6] 6.55%

Cc1cc(-c2cc(C)c(O)c(C)c2)cc(C)c1O
inactive: [1] 17.1% and -1.5% | [2] 16.6% and 0.8% | [3] 39.1% and -7.05% | [4] 14.9% and -4.3% | [5] 4.7% and -35.7% | [6] 23.2% and 3.3%

CC(C)COC(=O)/C=C/c1ccccc1
inactive: [1] 19.8% | [2] 16.6% | [3] 20.6% | [4] 7.3% | [5] 2.9% | [6] 11.6%

CC1=C(C(=O)Nc2ccccc2)C(c2ccc(N(C)C)cc2)C(C(=O)Nc2ccccc2)=C(C)N1
inactive: [1] -13.7% | [2] 7.4% | [3] -6.3% | [4] 24.4% | [5] -6.8% | [6] 15.8%

Fc1ccc2c(c1)SC1Oc3ccccc3-c3c1c-2nn3-c1ccccc1 (stereo not given)
inactive: [1] -5.45% | [2] -7.45% | [3] -17.4% | [4] 8.8% | [5] -11.1% | [6] -2.6%

O=C(NC(Cc1ccc(I)cc1)C(=O)O)c1ccc(Br)cc1 (stereo not given)
inactive: [1] -4.3% | [2] -5.65% | [3] 2.8% | [4] 12.1% | [5] -9.4% | [6] -0.9%

Clc1nn2cnnc2c2ncccc12
inactive: [1] 2.8% | [2] -0.45% | [3] 2.95% | [4] -13.3% | [5] 15.2% | [6] 16.4%

O=[N+]([O-])c1ccc(CC(Cl)c2ccccc2)cc1 (stereo not given)
inactive: [1] 40.8% | [2] 2.35% | [3] 39.5% | [4] -19.1% | [5] 29.8% | [6] 63%

Cc1cc(O)c(C)cc1O
inactive: [1] 16.1% | [2] 5.5% | [3] -2.85% | [4] 6.5% | [5] -7.95% | [6] 21.6%

O=C(c1ccc(Cl)cc1)N1CCC(CCCc2ccccc2)CC1
inactive: [1] -2.2% | [2] 3.45% | [3] -4.3% | [4] 5.05% | [5] 12.8% | [6] -3.2%
